Hsp70 activator – Hsp70 transcriptional activators, primary screen, cell-based, HeLa, Hsp70 promoter luciferase, luminescence, 10 µM | HeLa Hsp70 promoter luciferase reporter; scaled: vehicle 0, proteasome-inhibitor control 100% | activation, % at 10 µM | 0.04% of 200,000 active;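 active = activation above the mean across all tested compounds plus 3 SD, cutoff set per campaign, cut at about 5.5% in these data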;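 note: 100% = MG132 at 30 µM as the positive control and 0% = DMSO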
TNF death inh – inhibitors of TNF-alpha triggered necroptosis, primary screen, cell-based, Jurkat FADD-/-, single concentration; Jurkat FADD-/- TNF necroptosis rescue, ATP luminescence, 24 h; 0 = TNF only, 100 = no-TNF cells; activation (protection from cell death), % at 10 µM; 0.068% of 220,000 active;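 active = activation, meaning protection from cell death, of at least 50% relative to plate controls; inactive = activation below 50%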;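 note: necroptosis triggered by 40 ng/mL TNF-alpha added together with compound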
HSF-1 act – HSF-1 activators, primary screen, NIH3T3-HGL cells, MG132 stress, luminescence, single point. NIH3T3-HGL HSF-1 luciferase reporter, 8 h; 100% = twice DMSO control signal. activation, % at 9 µM. 1.7% of 300,000 active. AID 504408, 2011;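 active = mean replicate activation of at least 50% with a set share of replicates each reaching 50%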;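 note: 0% = median of the neutral control wells and 100% = twice that signal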
zVAD death inh – inhibitors of zVAD-triggered necroptosis, primary screen, L929 cells; L929 zVAD necroptosis rescue, ATP luminescence, 24 h; with zVAD 60 µM; viability rescue, % at 10 µM; 0.38% of 220,000 active; AID 1377, 2008;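 active = activation, scaled between plate controls, above about 75%, limit read from the data; inactive = activation under that limit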;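 note: 0% = zVAD with DMSO and 100% = DMSO alone without zVAD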
An asterisk follows results filed as active; / = no result given. Shown are actives, neighbours in structure and some others; about 1.9% of the full set was active somewhere.

SMILES	Hsp70 activator	TNF death inh	HSF-1 act	zVAD death inh
CCOc1ccc(CCNC(=O)C2CCCN(S(=O)(=O)N3CC(C)CC(C)C3)C2)cc1OCC (centres undefined)	/	/	-13	/
Cc1cccc(S(=O)(=O)NCCC(=O)OC(C)C(=O)NC(=O)NC2CCCCC2)c1 (centres undefined)	0	1	53*	3
CCOC(=O)c1c(-n2cnnn2)sc2c1CCCC2	/	-2	-10	1
O=C(O)c1ccc(/C=C(\c2nc3ccccc3[nH]2)c2nc3ccccc3s2)cc1	/	2	22	0
NC(=O)c1ccccc1NC(=O)/C=C/c1c(Cl)cccc1Cl	0	-3	83*	0
COc1ccc(OC)c(NC(=O)CNC(c2ccccc2)c2ccccc2)c1	/	/	62*	/
Nn1c(COc2ccc(Cl)cc2)nc2ccccc2c1=O	0	0	86*	1
Cn1ccnc1SCC(=O)Nc1cccc(C(F)(F)F)c1	0	1	0	2
Cn1c(CCN2CCCCC2)nc2cc(NS(=O)(=O)c3ccc(Cl)cc3)ccc21	/	/	62*	/
COc1ccc(C(=O)Oc2cc(C)c(CN3CCOCC3)cc2C)cc1OC	/	/	21	/
O=C(CCC(=O)c1ccccc1)NC1CCCN(Cc2ccccc2F)C1 (centres undefined)	/	/	0	/
Cc1ccc2c(CC(=O)Nc3sccc3C(N)=O)coc2c1	0	0	84*	1
N/C(=N\OC(=O)COc1ccc(Cl)cc1Cl)c1cccnc1	0	2	93*	-1
O=C(CSc1nnc(NC(=O)C2CC2)s1)Nc1ccccc1C(F)(F)F	/	/	2	/
Cc1cccn2c(=O)nc(SCC(=O)Nc3ccc4c(c3)OCO4)nc12	/	/	-4	/
Cc1cc(C)c(OCC(O)CN2CCN(c3ccccn3)CC2)c(C)c1 (centres undefined)	0	0	-31	1
CCCOc1ccc(C(C)=O)cc1CSc1nc(O)cc(=O)[nH]1	0	0	-10	0
Cc1csc(NC(=O)c2nc3nc(C)cc(C)n3n2)n1	0	2	61*	2
COc1cccc2sc(Nc3nnc(-c4ccc(F)cc4)o3)nc12	0	-4	6	9
CC1(C)N=C(/C=N/O)CN1O	0	-3	0	0
COc1ccc(-c2coc3cc(OC)cc(O)c3c2=O)cc1	0	-1	56*	0
COc1cc(/C=N/NC(=O)c2ccc(Cl)cc2)ccc1OCC(=O)N1CC(C)OC(C)C1 (centres undefined)	0	1	56*	2
CCCCCCOC(=O)c1ccc(OC(=O)c2cccnc2)cc1	0	-3	58*	0
CCn1nc(C)c(CNCc2cn[nH]c2-c2cc3ccccc3o2)c1C	/	1	-5	0
CCOc1ccc(N=Nc2ccc(O)c3ncccc23)cc1	/	/	89*	/
SMILES	Hsp70 activator	TNF death inh	HSF-1 act	zVAD death inh
Cc1sc(NC(=O)c2ccco2)c(CN2CCN(c3ccc(F)cc3)CC2)c1C	0	3	87*	0
COc1cc2c(cc1OC)C(c1ccccc1)N(C(=O)C(C)(C)C)CC2 (centres undefined)	/	/	17	/
C/C=C/C(=O)OCC(=O)Nc1ccccc1Br	0	3	20	2
Cc1cc(C)n(CC(O)COc2ccc(Cl)cc2)n1 (centres undefined)	/	/	50*	/
O=C(NC1=NCCS1)C1CC(=O)N(c2ccc(F)cc2)C1 (centres undefined)	0	-1	87*	0
COc1ccc2[nH]cc(S(=O)(=O)c3ccc(C)cc3)c2c1	0	2	-7	1
N#C/C(=C\c1ccco1)c1nc2ccccc2s1	0	0	80*	0
Cc1cccc(N(CC(=O)NCc2ccc(F)cc2)C(=O)c2ccco2)c1	/	/	12	/
COC(=O)c1ccc(CN2C(=O)NC3(CCCCC3C)C2=O)o1 (centres undefined)	0	1	3	3
O=S(=O)(Nc1cccc(-n2cnnn2)c1)c1ccccc1F	/	/	-4	/
Cc1ccc(N(C(=O)c2csnn2)C(C(=O)NC2CCCC2)c2cccnc2)c(C)c1 (centres undefined)	/	/	7	/
Cc1ccc2oc(=O)c3cc(C(=O)NCCCN4CCN(C)CC4)sc3c2c1	/	/	6	/
N#Cc1c(N2CCCC(O)C2)nc(N)c2c(N)nc3c(c12)CC(=O)N3C12CC3CC(CC(C3)C1)C2 (centres undefined)	0	-15	11	2
COc1ccc(S(=O)(=O)N/N=C(/C)c2ccncc2)c(OC)c1	/	/	-3	/
COc1ccccc1Nc1nc(N)nc(-c2oc3ccccc3c2C)n1	0	1	15	1
CCOC(=O)c1ccc(NS(=O)(=O)c2c(C)nc3sccn3c2=O)cc1	/	/	14	/
COc1cccc(NC(=O)C(=O)NCCC2CCCCN2S(=O)(=O)c2ccccc2)c1 (centres undefined)	/	/	32	/
COCC(C)NS(=O)(=O)c1ccc(C(=O)NC(Cc2ccccc2)c2ccccc2)cc1 (centres undefined)	/	/	5	/
Cc1ccc(SCCC(=O)N2CCC(C)CC2)cc1	0	1	58*	0
CCn1c(CNc2ccc(Cl)cc2)nnc1SCC(=O)NCc1ccccc1	0	-7	60*	0
CCOc1ccccc1NC(=O)Nc1ccc(Br)cn1	0	-1	10	4
COc1ccc(CNC(=O)CN(Cc2ccco2)C(=O)CNS(=O)(=O)c2ccc(F)cc2)cc1	/	/	11	/
COc1ccc2c(n1)Sc1nc3ccccc3nc1N2	/	24	55*	5
O=C(Nc1ccc(-n2cnnn2)cc1)C1CCC1	0	0	-1	0
COc1ccc(OCCOC(=O)c2cccs2)cc1	0	0	63*	0
SMILES	Hsp70 activator	TNF death inh	HSF-1 act	zVAD death inh
CN1CCN(NC(=O)/C=C/c2ccc(Br)cc2)CC1	/	/	82*	/
O=C1CC(NNc2nc3ccccc3s2)C(=O)N1c1ccccc1 (centres undefined)	0	0	43	0
O=C1C2CCCCN2C(=O)N1CCCN1CCN(c2ccc(F)cc2)CC1 (centres undefined)	/	/	57*	/
COCCCNC(=O)c1c(N)n(-c2ccc3c(c2)OCO3)c2nc3ccccc3nc12	0	-3	5	84*
CCCCc1ccc(NC(=O)C2CCCO2)cc1 (centres undefined)	0	-1	63*	0
Cn1c(O)c(C=Nc2ccc(Br)cc2)sc1=O	0	1	58*	7
COc1ccc(C(=O)Oc2ccc(C(C)=O)cc2)c(OC)c1	0	-4	60*	0
O=C(CN(C(=O)CNC(=O)c1ccco1)c1ccccc1F)NC1CCCCC1	/	/	19	/
COc1ccc(-n2c(SCC(=O)Nc3ccc(C(N)=O)cc3)nc3ccccc3c2=O)cc1OC	/	/	60*	/
